Data from PubChem BioAssay.
Results filed as inconclusive are left out. Calls of active or inactive are those of the source. Unless noted, no cut-off is given here; in the data, nearly all actives have AC50 up to about 26 µM.

Legend:
[1] = viability loss in pontine glioma line – cell-based, SU-DIPG-XVII, MIPE5.0, CellTiter-Glo, qHTS, dose response (AID 1347060); conditions: CellTiter-Glo ATP luminescence;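 for AC50: cells exposed to compound for 48 hours before viability readout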
[2] = viability loss in pontine glioma line – cell-based, SU-DIPG-XIII, MIPE4.0, CellTiter-Glo, qHTS, dose response (AID 1347061; cut-off not given, nearly all actives have AC50 up to about 37 µM;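 note: cells exposed to compound for 48 hours before readout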); conditions: CellTiter-Glo ATP luminescence
[3] = viability loss in pontine glioma line – cell-based, JHH-DIPG-1, MIPE4.0, CellTiter-Glo, qHTS, dose response (AID 1347062; cut-off not given, nearly all actives have AC50 up to about 27 µM;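 for AC50: cells exposed to compound for two days before readout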); conditions: JHH-DIPG-1 viability, CellTiter-Glo ATP luminescence
[4] = viability loss in pontine glioma line – cell-based, SU-DIPG-IV, MIPE4.0, CellTiter-Glo, qHTS, dose response (AID 1347063; cut-off not given, nearly all actives have AC50 up to about 30 µM;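 note: compound exposure lasted 48 hours before the viability readout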); conditions: CellTiter-Glo ATP luminescence
[5] = viability loss in pontine glioma line – cell-based, SU-DIPG-XIII, MIPE5.0, CellTiter-Glo, qHTS, dose response (AID 1347064; cut-off not given, nearly all actives have AC50 up to about 23 µM;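 for AC50: cells exposed to compound for 48 hours before the viability read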); conditions: CellTiter-Glo ATP luminescence
[6] = viability loss in pontine glioma line – cell-based, SU-DIPG-XXV, MIPE5.0, CellTiter-Glo, qHTS, dose response (AID 1347065); conditions: CellTiter-Glo ATP luminescence;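 note: cells exposed to compound for 48 hours before ATP readout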
[7] = growth inhibition of DIPG cells – cell-based, MIPE4.0 library, CellTiter-Glo luminescence, qHTS (AID 1347066; cut-off not given, nearly all actives have AC50 up to about 30 µM;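 note: cells exposed to compound for 48 hours before readout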); conditions: SU-DIPG-VI viability, CellTiter-Glo ATP luminescence
[8] = JHH-DIPG-1 glioma cell viability, MIPE5.0 library, CellTiter-Glo luminescence, qHTS (AID 1347067); conditions: JHH-DIPG-1 glioma viability, CellTiter-Glo ATP luminescence;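 note: cells exposed to compound for 48 hours before readout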
[9] = growth inhibition of DIPG cells – cell-based, MIPE5.0 library, qHTS (AID 1347068; cut-off not given, nearly all actives have IC50 up to about 30 µM;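 for IC50: cells exposed to compound for 48 hours before viability readout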); conditions: SU-DIPG-XXV viability
[10] = viability loss with induced miR-34 in A549 – imaging, A549 dox-inducible miR-34, nuclei and caspase counts, primary screen (AID 1347080;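 active = compounds whose cell count with miR-34 switched on is under 0.7 times the count with it off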); conditions: A549 miR-34 inducible, Hoechst nuclei count, 48 h
[11] = compounds altering HSF1 focus formation in cells – imaging, Selleck Cancer Library (AID 1347162; in the data active = plate-normalised HSF1 focus index below about 0.46); conditions: human cells, HSF1 nuclear foci imaging, at 10 µM; SSMD: measured here: HSF1 foci SSMD mean; cell count: measured here: cell number; plate-normalised HSF1 focus index: stronger effect = lower value
[12] = MELAS cybrid and Rieske KO viability enhancers – cell-based, MELAS cybrids, Rieske KO mouse fibroblasts, CellTiter-Glo, primary screen (AID 1508586;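 active = mean z-score across replicates of 1.96 or higher in either the MELAS or the Rieske mutant cell line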;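 note: z relative to plate mean and SD of compound and empty wells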); conditions: low glucose
[13] = drug combination growth inhibition, ovarian cancer – cell-based, oncology-focused library, rucaparib conditional, profiling panel (AID 1508598;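 active = normalized viability below 100% at a tested concentration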); conditions: patient-derived ovarian cancer cells, CellTiter-Glo viability, 144 h, stronger effect = lower value

Cn1cc(-c2ccc3nnc(Sc4ccc5ncccc5c4)n3n2)cn1
active: viability ([13]; at 0.000305 µM, OCI-P5x cells, with rucaparib 20 µM, 100% = cells with rucaparib alone) 97.6% | viability ([13]; at 0.000305 µM, OCI-P5x cells, without rucaparib) 94.3% | viability ([13]; at 0.00122 µM, OCI-P5x cells, without rucaparib) 98.6% | viability ([13]; at 5 µM, OCI-P5x cells, with rucaparib 20 µM, 100% = cells with rucaparib alone) 91.5%
7530: cell count [11]
8160: cell count ([10]; measured here: total cells without miR-34 induction)
7210: cell count ([10]; measured here: total cells with miR-34 induction, stronger effect = lower value)
1.79: SSMD [11]
0.78: fold change ([10]; measured here: relative caspase fold change +Dox/-Dox)
0.75: z-score ([12]; Rieske KO mouse fibroblast survival, CellTiter-Glo 72 h)
inactive: outcome [1] | outcome [2] | outcome [3] | outcome [4] | outcome [5] | outcome [6] | outcome [7] | outcome [8] | outcome [9] | fold change ([10]; stronger effect = lower value, cell number ratio, induced over uninduced) 0.884 | plate-normalised HSF1 focus index [11] 1.11 | z-score ([12]; MELAS cybrid survival, CellTiter-Glo 48 h, stronger effect = higher value) -0.396 | viability ([13]; at 0.000305 µM, OCI-C5x cells, with rucaparib 10 µM, 100% = cells with rucaparib alone) 127% | viability ([13]; at 0.000305 µM, OCI-C5x cells, without rucaparib) 127% | viability ([13]; at 0.00122 µM, OCI-C5x cells, with rucaparib 10 µM, 100% = cells with rucaparib alone) 135% | viability ([13]; at 0.00122 µM, OCI-C5x cells, without rucaparib) 125% | viability ([13]; at 0.00122 µM, OCI-P5x cells, with rucaparib 20 µM, 100% = cells with rucaparib alone) 111% | viability ([13]; at 0.00488 µM, OCI-C5x cells, with rucaparib 10 µM, 100% = cells with rucaparib alone) 132% | viability ([13]; at 0.00488 µM, OCI-C5x cells, without rucaparib) 125% | viability ([13]; at 0.00488 µM, OCI-P5x cells, with rucaparib 20 µM, 100% = cells with rucaparib alone) 112% | viability ([13]; at 0.00488 µM, OCI-P5x cells, without rucaparib) 102% | viability ([13]; at 0.0195 µM, OCI-C5x cells, with rucaparib 10 µM, 100% = cells with rucaparib alone) 126% | viability ([13]; at 0.0195 µM, OCI-C5x cells, without rucaparib) 122% | viability ([13]; at 0.0195 µM, OCI-P5x cells, with rucaparib 20 µM, 100% = cells with rucaparib alone) 110% | viability ([13]; at 0.0195 µM, OCI-P5x cells, without rucaparib) 103% | viability ([13]; at 0.0781 µM, OCI-C5x cells, with rucaparib 10 µM, 100% = cells with rucaparib alone) 120% | viability ([13]; at 0.0781 µM, OCI-C5x cells, without rucaparib) 124% | viability ([13]; at 0.0781 µM, OCI-P5x cells, with rucaparib 20 µM, 100% = cells with rucaparib alone) 103% | viability ([13]; at 0.0781 µM, OCI-P5x cells, without rucaparib) 110% | viability ([13]; at 0.313 µM, OCI-C5x cells, with rucaparib 10 µM, 100% = cells with rucaparib alone) 126% | viability ([13]; at 0.313 µM, OCI-C5x cells, without rucaparib) 123% | viability ([13]; at 0.313 µM, OCI-P5x cells, with rucaparib 20 µM, 100% = cells with rucaparib alone) 107% | viability ([13]; at 0.313 µM, OCI-P5x cells, without rucaparib) 106% | viability ([13]; at 1.25 µM, OCI-C5x cells, with rucaparib 10 µM, 100% = cells with rucaparib alone) 131% | viability ([13]; at 1.25 µM, OCI-C5x cells, without rucaparib) 124% | viability ([13]; at 1.25 µM, OCI-P5x cells, with rucaparib 20 µM, 100% = cells with rucaparib alone) 105% | viability ([13]; at 1.25 µM, OCI-P5x cells, without rucaparib) 104% | viability ([13]; at 5 µM, OCI-C5x cells, with rucaparib 10 µM, 100% = cells with rucaparib alone) 157% | viability ([13]; at 5 µM, OCI-C5x cells, without rucaparib) 114% | viability ([13]; at 5 µM, OCI-P5x cells, without rucaparib) 100%

CC1=C(CO)C(=O)O[C@@H]([C@@H](C)[C@H]2CC[C@H]3[C@@H]4C[C@H]5O[C@]56[C@@H](O)C=CC(=O)[C@]6(C)[C@H]4CC[C@]23C)C1
active: AC50 [1] 1.48 µM | AC50 [2] 1.87 µM | AC50 [3] 1.18 µM | AC50 [4] 0.332 µM | AC50 [5] 1.05 µM | AC50 [6] 1.48 µM | AC50 [7] 0.743 µM | AC50 [8] 1.32 µM | IC50 [9] 2.35 µM

CC(C)(C)c1cc(C(=O)O)c(NC(=O)Nc2ccc3[nH]ncc3c2)s1
inactive: outcome [1] | outcome [2] | outcome [3] | outcome [4] | outcome [5] | outcome [6] | outcome [7] | outcome [8] | outcome [9]

COc1cc2nc(-c3ccc(N4CCN(C)CC4)cc3)nc(NCCN3CCOCC3)c2cc1OC
inactive: outcome [9]
active: AC50 [1] 14.8 µM | AC50 [2] 0.332 µM | AC50 [3] 0.332 µM | AC50 [4] 0.132 µM | AC50 [5] 9.34 µM | AC50 [6] 8.33 µM | AC50 [7] 0.118 µM | AC50 [8] 16.6 µM

COc1cc(=C2C=c3ccccc3=N2)[nH]/c1=C/c1[nH]c(C)cc1C
active: AC50 [1] 6.61 µM | AC50 [2] 14.8 µM | AC50 [3] 4.69 µM | AC50 [4] 5.9 µM | AC50 [5] 3.32 µM | AC50 [6] 2.09 µM | AC50 [7] 2.64 µM | AC50 [8] 5.9 µM | IC50 [9] 16.6 µM

O=C1NC(O)CCN1[C@@H]1O[C@H](CO)[C@@H](O)[C@H]1O (some centres undefined)
inactive: outcome [1] | outcome [2] | outcome [3] | outcome [4] | outcome [5] | outcome [6] | outcome [7] | outcome [8] | outcome [9]

CC(C)[C@H](O)C(=O)N[C@@H](C)C(=O)N[C@@H]1C(=O)N(C)CCc2ccccc21
inactive: outcome [1] | outcome [2] | outcome [3] | outcome [4] | outcome [5] | outcome [6] | outcome [7] | outcome [8] | outcome [9]

C=C(C)[C@@H]1CC[C@]2(C)CC[C@]3(C)[C@H](CC[C@@H]4[C@@]5(C)CC[C@H](O)C(C)(C)[C@@H]5CC[C@]43C)[C@@H]12
inactive: outcome [1] | outcome [2] | outcome [3] | outcome [4] | outcome [5] | outcome [6] | outcome [7] | outcome [8] | outcome [9]

COc1ccc(S(=O)(=O)Nc2cc(-c3c(O)ccc4ccccc34)c(O)c3ccccc23)cc1
active: AC50 [1] 0.105 µM | AC50 [2] 13.2 µM | AC50 [3] 18.7 µM | AC50 [4] 7.43 µM | AC50 [5] 3.32 µM | AC50 [6] 2.35 µM | AC50 [7] 4.69 µM | AC50 [8] 2.95 µM
inactive: outcome [9]

CCC(=O)O[C@]1(C(=O)CO)CC[C@H]2[C@@H]3CCC4=CC(=O)CC[C@]4(C)[C@H]3CC[C@@]21C
inactive: outcome [1] | outcome [2] | outcome [3] | outcome [4] | outcome [5] | outcome [6] | outcome [7] | outcome [8] | outcome [9]

Clc1cccc(-n2nnnc2NCc2ccccc2Oc2ccccn2)c1Cl
inactive: outcome [1] | outcome [2] | outcome [3] | outcome [4] | outcome [5] | outcome [6] | outcome [7] | outcome [8] | outcome [9]

CCOC(=O)/C=C/[C@H](C[C@@H]1CCNC1=O)NC(=O)[C@@H](CC(=O)[C@@H](NC(=O)c1cc(C)on1)C(C)C)Cc1ccc(F)cc1
inactive: outcome [1] | outcome [2] | outcome [3] | outcome [4] | outcome [5] | outcome [6] | outcome [7] | outcome [8] | outcome [9]
